# Measured values reported in publication PMC5540273 (PLoS ONE, 2017).
# Read-outs that look alike come from different tables or passages of the source.
# Assays:
# CLK2 = conditions: concentration: 1 μM,replicates: in singlicate; n = 1
# CLK3 = conditions: concentration: 1 μM,replicates: in singlicate; n = 1
# CLK4 = conditions: concentration: 1 μM,replicates: in singlicate; n = 1
# CSF1R-autoinhibited = conditions: concentration: 1 μM,replicates: in singlicate; n = 1
# CSF1R = conditions: concentration: 1 μM,replicates: in singlicate; n = 1
# CSK = conditions: concentration: 1 μM,replicates: in singlicate; n = 1
# CSNK1A1L = conditions: concentration: 1 μM,replicates: in singlicate; n = 1
# CSNK1A1 = conditions: concentration: 1 μM,replicates: in singlicate; n = 1
# CSNK1D = conditions: concentration: 1 μM,replicates: in singlicate; n = 1
# CSNK1E = conditions: concentration: 1 μM,replicates: in singlicate; n = 1
# CSNK1G1 = conditions: concentration: 1 μM,replicates: in singlicate; n = 1
# CSNK1G2 = conditions: concentration: 1 μM,replicates: in singlicate; n = 1
# CSNK1G3 = conditions: concentration: 1 μM,replicates: in singlicate; n = 1
# CSNK2A1 = conditions: n = 1
# CSNK2A2 = conditions: n = 1
# CTK = test system: T1, CTK; conditions: concentration: 1 μM,replicates: in singlicate; n = 1
# T1 construct: gene MATK
# DAPK1 = conditions: concentration: 1 μM,replicates: in singlicate; n = 1
# DAPK2 = conditions: concentration: 1 μM,replicates: in singlicate; n = 1
# DAPK3 = conditions: concentration: 1 μM,replicates: in singlicate; n = 1
# DCAMKL1 = test system: T2, DCAMKL1; conditions: concentration: 1 μM,replicates: in singlicate; n = 1
# T2 construct: gene DCLK1
# [1] = concentration: 1 μM,replicates: in singlicate
# 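Note: KINOMEscan kinase panel screen.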
smiles,measurement,setting,value
COc1cccc(OC)c1C(=O)Nc1cccc(-c2nn3ccccc3c2-c2ccnc(Nc3cccc(F)c3)n2)c1 [GSK361065],%Inh,CLK2,21%
same,%Inh,CLK3,0%
same,%Inh,CLK4,0%
same,%Inh,CSF1R-autoinhibited,4%
same,%Inh,CSF1R,60%
same,%Inh,CSK,18%
same,%Inh,CSNK1A1L,0%
same,%Inh,CSNK1A1,25%
same,%Inh,CSNK1D,9%
same,%Inh,CSNK1E,64%
same,%Inh,CSNK1G1,14%
same,%Inh,CSNK1G2,17%
same,%Inh,CSNK1G3,3%
same,%Inh,CSNK2A1; 1 µM,0%
same,%Inh,CSNK2A2; 1 µM,23%
same,%Inh,CTK,21%
same,%Inh,DAPK1,10%
same,%Inh,DAPK2,6%
same,%Inh,DAPK3,0%
same,%Inh,DCAMKL1,16%
CN1CCN(CCCNc2nccc(-c3c(-c4ccc(F)cc4)nn4cc(C(N)=O)ccc34)n2)CC1 [GW622475],%Inh,CLK2,0%
same,%Inh,CLK3,0%
same,%Inh,CLK4,12%
same,%Inh,CSF1R-autoinhibited,0%
same,%Inh,CSF1R,22%
same,%Inh,CSK,11%
same,%Inh,CSNK1A1L,52%
same,%Inh,CSNK1A1,95.7%
same,%Inh,CSNK1D,97.4%
same,%Inh,CSNK1E,99.7%
same,%Inh,CSNK1G1,27%
same,%Inh,CSNK1G2,0%
same,%Inh,CSNK1G3,20%
same,%Inh,CSNK2A1; [1],1%
same,%Inh,CSNK2A2; [1],33%
same,%Inh,CTK,1%
same,%Inh,DAPK1,29%
same,%Inh,DAPK2,10%
same,%Inh,DAPK3,16%
same,%Inh,DCAMKL1,21%
COc1cccc(C2=C(Nc3cccc(Cl)c3)C(=O)NC2=O)c1 [SB-341556],%Inh,CLK2,69%
same,%Inh,CLK3,0%
same,%Inh,CLK4,55%
same,%Inh,CSF1R-autoinhibited,0%
same,%Inh,CSF1R,18%
same,%Inh,CSK,0%
same,%Inh,CSNK1A1L,0%
same,%Inh,CSNK1A1,36%
same,%Inh,CSNK1D,10%
same,%Inh,CSNK1E,20%
same,%Inh,CSNK1G1,0%
same,%Inh,CSNK1G2,0%
same,%Inh,CSNK1G3,19%
same,%Inh,CSNK2A1; [1],11%
same,%Inh,CSNK2A2; [1],4%
same,%Inh,CTK,0%
same,%Inh,DAPK1,3%
same,%Inh,DAPK2,0%
same,%Inh,DAPK3,7%
same,%Inh,DCAMKL1,0%
Cn1cc(-c2cccc3c(N)c(C(N)=O)nnc23)cn1,%Inh,CLK2,78%
same,%Inh,CLK3,20%
same,%Inh,CLK4,75%
same,%Inh,CSF1R-autoinhibited,0%
same,%Inh,CSF1R,0%
same,%Inh,CSK,19%
same,%Inh,CSNK1A1L,21%
same,%Inh,CSNK1A1,72%
same,%Inh,CSNK1D,32%
same,%Inh,CSNK1E,25%
same,%Inh,CSNK1G1,13%
same,%Inh,CSNK1G2,7%
same,%Inh,CSNK1G3,10%
same,%Inh,CSNK2A1; [1],26%
same,%Inh,CSNK2A2; [1],33%
same,%Inh,CTK,32%
same,%Inh,DAPK1,3%
same,%Inh,DAPK2,16%
same,%Inh,DAPK3,5%
same,%Inh,DCAMKL1,7%
COc1cc2c(Nc3ccc(NC(=O)c4ccccc4)cc3)ncnc2cc1OCCCN1CCOCC1 [GSK301329],%Inh,CLK2,0%
same,%Inh,CLK3,100%
same,%Inh,CLK4,6%
same,%Inh,CSF1R-autoinhibited,0%
same,%Inh,CSF1R,18%
same,%Inh,CSK,4%
same,%Inh,CSNK1A1L,9%
same,%Inh,CSNK1A1,7%
same,%Inh,CSNK1D,3%
same,%Inh,CSNK1E,59%
same,%Inh,CSNK1G1,0%
same,%Inh,CSNK1G2,0%
same,%Inh,CSNK1G3,3%
same,%Inh,CSNK2A1; [1],9%
same,%Inh,CSNK2A2; [1],14%
same,%Inh,CTK,32%
same,%Inh,DAPK1,0%
same,%Inh,DAPK2,0%
same,%Inh,DAPK3,0%
same,%Inh,DCAMKL1,13%
O=c1[nH]cc(-c2ccc(O)cc2)c2sc(-c3ccncc3)cc12 [GSK1033723],%Inh,CLK2,67%
same,%Inh,CLK3,19%
same,%Inh,CLK4,95.9%
same,%Inh,CSF1R-autoinhibited,2%
same,%Inh,CSF1R,25%
same,%Inh,CSK,5%
same,%Inh,CSNK1A1L,13%
same,%Inh,CSNK1A1,57%
same,%Inh,CSNK1D,41%
same,%Inh,CSNK1E,46%
same,%Inh,CSNK1G1,23%
same,%Inh,CSNK1G2,0%
same,%Inh,CSNK1G3,13%
same,%Inh,CSNK2A1; [1],9%
same,%Inh,CSNK2A2; [1],24%
same,%Inh,CTK,0%
same,%Inh,DAPK1,19%
same,%Inh,DAPK2,27%
same,%Inh,DAPK3,30%
same,%Inh,DCAMKL1,8%
Cn1ccc2ncnc(Oc3ccc(NC(=O)Nc4cnn(C(C)(C)C)c4)c(Cl)c3)c21,%Inh,CLK2,12%
same,%Inh,CLK3,5%
same,%Inh,CLK4,9%
same,%Inh,CSF1R-autoinhibited,28%
same,%Inh,CSF1R,99.9%
same,%Inh,CSK,0%
same,%Inh,CSNK1A1L,0%
same,%Inh,CSNK1A1,0%
same,%Inh,CSNK1D,0%
same,%Inh,CSNK1E,2%
same,%Inh,CSNK1G1,0%
same,%Inh,CSNK1G2,32%
same,%Inh,CSNK1G3,0%
same,%Inh,CSNK2A1; [1],0%
same,%Inh,CSNK2A2; [1],38%
same,%Inh,CTK,20%
same,%Inh,DAPK1,8%
same,%Inh,DAPK2,0%
same,%Inh,DAPK3,0%
same,%Inh,DCAMKL1,10%
COC(=O)Nc1nc2cc(Oc3ccc(NC(=O)Nc4cc(C(F)(F)F)ccc4Cl)cc3)ccc2[nH]1.Cl [GW697465],%Inh,CLK2,0%
same,%Inh,CLK3,13%
same,%Inh,CLK4,43%
same,%Inh,CSF1R-autoinhibited,47%
same,%Inh,CSF1R,99.6%
same,%Inh,CSK,0%
same,%Inh,CSNK1A1L,9%
same,%Inh,CSNK1A1,0%
same,%Inh,CSNK1D,69%
same,%Inh,CSNK1E,39%
same,%Inh,CSNK1G1,0%
same,%Inh,CSNK1G2,0%
same,%Inh,CSNK1G3,8%
same,%Inh,CSNK2A1; [1],0%
same,%Inh,CSNK2A2; [1],0%
same,%Inh,CTK,0%
same,%Inh,DAPK1,2%
same,%Inh,DAPK2,0%
same,%Inh,DAPK3,0%
same,%Inh,DCAMKL1,0%
